Bioassay records from PubChem BioAssay.
A selection: hits, their analogues and other compounds. The true share with any hit is near 0.86%.
CDC25B-CDK2 inh: human CDC25B-CDK2/CyclinA binding inhibition. P30305+P24941. HTRF CDC25B-CDK2/CyclinA binding, anti-His/anti-Flag; hits give high values. z-score (test concentration not listed). 94,000 tested, 0.72% active. AID 1259370; in the data active = z-score above about 3.2
HIV TAR-Tat: HIV-1 TAR-Tat binding disruption | HIV-1 TAR RNA, Tat peptide displacement FRET; hits give high values | z-score (concentration not given with the values) | 100,000 tested, 0.6% active; active = z-score of 3 or more in at least 2 runs
Large screens that a line does not name were inactive.

Cc1ccc2ncnc(Nc3ccc(C)c(C)c3)c2c1	none (no result: HIV TAR-Tat)
CCOC(=O)C1=C(C(=O)OCC)SC(=C2C(=S)C(C)(C)Nc3ccc(C)cc32)S1	CDC25B-CDK2 inh 19
CC1(C(=O)NC2CCCC2)Cn2c(ccc2-c2ccco2)C(=O)N1Cc1ccco1 (stereo unspecified)	HIV TAR-Tat 3.7 (no result: CDC25B-CDK2 inh)
O=C(O)C1Cc2c([nH]c3ccccc23)C(c2ccccc2)N1 (stereo unspecified)	none (no result: HIV TAR-Tat)
O=C(Oc1cccc(C=Nc2cccc3ccccc23)c1)c1sc2ccccc2c1Cl	none (no result: HIV TAR-Tat)
COc1cccc2c1c(NC(=O)c1cc(C)oc1C)nn2C	none (no result: HIV TAR-Tat)
Cn1c(C(F)(F)F)nnc1S(=O)(=O)Cc1ccc(-c2csnn2)cc1	CDC25B-CDK2 inh 16 (no result: HIV TAR-Tat)
Cc1ncc(-c2ccc(C)c(S(=O)(=O)Nc3cccc(Cl)c3C)c2)o1	none (no result: CDC25B-CDK2 inh)
O=C(NCCCN1CCc2ccccc2C1)Nc1ccc(Br)cc1	CDC25B-CDK2 inh 9.2
CCNc1cc(N2CCN(C(=O)c3ccco3)CC2)c2noc3c2c1C(=O)c1ccccc1-3	none
CCn1nc(-c2ccccc2Br)nc2c(=O)n(C)c(=O)nc1-2	CDC25B-CDK2 inh 12
COC(=O)c1sccc1NC(=O)COCc1cc(-c2cccs2)on1	none (no result: CDC25B-CDK2 inh)
Cc1oc2ccc(NS(=O)(=O)c3ccc(F)cc3)cc2c1C(=O)O	none
COc1ccccc1N1COc2ccc(F)cc2C1	none (no result: HIV TAR-Tat)
O=C(O)C1C2CC=CC2c2cc(Br)cc3c2N1CC1CC=CC31 (stereo unspecified)	CDC25B-CDK2 inh 4.9, HIV TAR-Tat 20
C=CCSc1nnc(NC(=O)c2cc(=O)c3cc(Cl)ccc3o2)s1	none
CC1(C(=O)NC2CCCCC2)Cn2c(cc3occc32)C(=O)N1CCCN1CCCCC1 (stereo unspecified)	none (no result: CDC25B-CDK2 inh)
Cc1ccc(C2CC(=O)Nc3cc4c(cc32)OCCO4)cc1Br (stereo unspecified)	none
O=C(CCc1nc2sc3c(c2c(=O)[nH]1)CCCCC3)NC1CCCCC1	none (no result: CDC25B-CDK2 inh)
CC(C)=CCC/C(C)=C/CC/C(C)=C/CC/C(C)=C/CC/C(C)=C/CC/C(C)=C/CC/C(C)=C/CC/C(C)=C/CC/C(C)=C/CO	HIV TAR-Tat 32 (no result: CDC25B-CDK2 inh)
CCOc1ccc(N(C)S(=O)(=O)c2ccc3c(c2)NC(=O)CC(C)S3)cc1 (stereo unspecified)	none (no result: CDC25B-CDK2 inh)
Cc1ccccc1C(=O)Nc1c(C)nc2ccc(Cl)cn2c1=O	none (no result: CDC25B-CDK2 inh)
CCOc1cc(C2CC(=O)N3CN(c4ccc(C)c(C)c4)CSC3=C2C#N)ccc1O (stereo unspecified)	none
CC(=O)Nc1ncc2c(n1)CC(c1ccco1)CC2=O (stereo unspecified)	none
O=C(O)c1ccc2nc(-c3cccc(-c4nc5ccc(C(=O)O)cc5[nH]4)c3)[nH]c2c1	CDC25B-CDK2 inh 7.3 (no result: HIV TAR-Tat)
Cc1cc(C(=O)C(=O)Nc2nnc(-c3ccco3)s2)c(C)n1-c1ccc(Cl)cc1	HIV TAR-Tat 19
CC1(C(=O)O)NCCc2c1[nH]c1ccccc21 (stereo unspecified)	CDC25B-CDK2 inh 10
CC(=O)NCCNC(=O)c1ccc2c(=O)[nH]c3c(C(=O)NC4CCCC4)sc(=S)n3c2c1	none (no result: CDC25B-CDK2 inh)
O=C(Nc1ccc2c(c1)C(=O)c1ccccc1C2=O)c1ccccc1	none (no result: HIV TAR-Tat)
CN(CC(=O)N1CCc2ccccc2C1)S(=O)(=O)c1ccc2c(c1)CCCC(=O)N2	none (no result: CDC25B-CDK2 inh)
CC1=NN(c2nc(-c3ccc(Br)cc3)cs2)C(=O)/C1=C\c1ccc2c(c1)OCO2	CDC25B-CDK2 inh 21 (no result: HIV TAR-Tat)
c1ccc(OCCn2c(N3CCOCC3)nc3ccccc32)cc1	none
CC(=O)OC[C@H]1O[C@@H](OCc2ccccc2)[C@H](OC(C)=O)[C@@H](OC(C)=O)[C@@H]1OC(C)=O	none (no result: HIV TAR-Tat)
CN(C)CCN(Cc1ccccc1)S(=O)(=O)c1cc2c(cc1Cl)NC(=O)CO2	none (no result: CDC25B-CDK2 inh)
Cc1oc2ccc(NS(=O)(=O)c3ccccc3)cc2c1C(=O)O	HIV TAR-Tat 18
COc1ccc2c3c([nH]c2c1)C(C)(C(=O)O)NCC3 (stereo unspecified)	none
COc1ccc(S(=O)(=O)N2CCCCC2C(=O)O)cc1 (stereo unspecified)	none (no result: HIV TAR-Tat)
S=C(Nc1ccc2nc3c4ccccc4c4ccccc4c3nc2c1)N1CCOCC1	none (no result: HIV TAR-Tat)
COCCCNC(=O)CCC(=O)N1CCCn2nc(C)cc21	none (no result: CDC25B-CDK2 inh)
CCOC(=O)c1sc(=S)n(-c2ccc(OC)cc2)c1N	CDC25B-CDK2 inh 17
Nc1cccnc1Nc1ccccc1	none
CC(C)CCn1c(N2CCOCC2)nc2c1c(=O)[nH]c(=O)n2C	none
Cc1cc(-c2ccc(=O)[nH]n2)cc(S(=O)(=O)N2CCC(Cc3ccccc3)CC2)c1C	HIV TAR-Tat 8.8 (no result: CDC25B-CDK2 inh)
CC(=O)N1N=C(c2cc(C3CC3)nc3ccccc23)OC1c1ccc2c(c1)OCO2 (stereo unspecified)	HIV TAR-Tat 4.4 (no result: CDC25B-CDK2 inh)
CCCCN1C(=O)c2cc(C(=O)NC3CCCCC3)nn2CC1(C)C(=O)NC1CCCC1 (stereo unspecified)	none (no result: CDC25B-CDK2 inh)
COCCNC(=O)Nc1ccc2nc(NS(C)(=O)=O)sc2c1	none (no result: CDC25B-CDK2 inh)
CC1CCC(NC(=O)C2(C)Cn3c(cc4occc43)C(=O)N2Cc2ccco2)CC1 (stereo unspecified)	HIV TAR-Tat 19 (no result: CDC25B-CDK2 inh)
O=c1[nH]c2ccc(NCc3ccc(-c4ccccc4F)o3)cc2[nH]1	CDC25B-CDK2 inh 4.7
CC1CCC(NC(=O)C2(C)Cn3c(cc4occc43)C(=O)N2Cc2cccs2)CC1 (stereo unspecified)	HIV TAR-Tat 10 (no result: CDC25B-CDK2 inh)
COc1cccc(-c2ccc(-c3noc(-c4cccc(C)c4)n3)c(OC)n2)c1	none
OCCCNC(=S)Nc1ccc2nc(-c3ccccc3)c(-c3ccccc3)nc2c1	CDC25B-CDK2 inh 5.86 (no result: HIV TAR-Tat)
O=C(Nc1ccc(Cl)cc1)c1cc2c(s1)-c1ccccc1S(=O)(=O)C2	none
Cc1cc([N+](=O)[O-])nn1CC(=O)Nc1cnc2ccccc2c1	none
O=C(Nc1cccc(Cl)c1)N1CCC2(CC1)Nc1ccccc1-n1cccc12	none (no result: CDC25B-CDK2 inh)
O=c1c(N2CCN(c3cccc(Cl)c3)CC2)csc2ccc(Cl)cc12	none (no result: CDC25B-CDK2 inh)
NC1(C(=O)O)CCCCC1	none (no result: HIV TAR-Tat)
CCC(C)NC(=O)C1=CC(c2ccc(F)cc2)=NS(=O)(=O)N1C (stereo unspecified)	HIV TAR-Tat 3.8
Cc1ncc(CO)c2c1Oc1nc(-c3ccc(F)cc3)[nH]c(=O)c1C2	none
Cc1ccc2onc(CNC(=O)Nc3ccc4c(c3)OCCO4)c2c1	none (no result: CDC25B-CDK2 inh)
Cn1c(C(=O)N2CCC(C(=O)NCc3ccc4c(c3)OCO4)CC2)cc2sccc21	none (no result: HIV TAR-Tat)
COc1ccc(S(=O)(=O)OCC(F)([N+](=O)[O-])[N+](=O)[O-])cc1Br	CDC25B-CDK2 inh 4.2 (no result: HIV TAR-Tat)
O=C(Cc1ccccc1)N(c1ccc2oc(=O)sc2c1)S(=O)(=O)c1ccccc1	none
c1cc(Nc2ccncc2)ccn1	none (no result: HIV TAR-Tat)
O=c1[nH]cnc2scc(-c3cccs3)c12	none (no result: HIV TAR-Tat)
CCOCCCNC(=O)c1cnc(N2CCCC2)nc1	none (no result: CDC25B-CDK2 inh)
CC(C)(CO)NCc1cc(Br)ccc1OCc1ccccc1	none
COc1cccc2c1Oc1[nH]c(-c3ccccc3F)nc(=S)c1C2	none
O=C(Nc1ccc2c(c1)OCCO2)c1cccn1-c1nnc(N2CCCCC2)s1	none (no result: CDC25B-CDK2 inh)
CCSc1nn2c(=O)cc(COc3cc(C)ccc3C)nc2s1	HIV TAR-Tat 7.7
Cc1cn2c(=O)c(S(=O)(=O)Nc3ccc4c(c3)OCCO4)c(C)nc2s1	none (no result: CDC25B-CDK2 inh)
CC1CCCCN1C(=O)Cn1c(=O)oc2ccccc21 (stereo unspecified)	none (no result: CDC25B-CDK2 inh)
O=C(CN1c2ccccc2NC2=C(C(=O)CCC2)C1c1ccco1)NC1CCCC1 (stereo unspecified)	none (no result: CDC25B-CDK2 inh)
CC1(C)Cc2c(sc3[nH]c(=S)n(-c4cccc(Br)c4)c(=O)c23)CO1	none (no result: HIV TAR-Tat)
